Data: the antibiotic and cytotoxicity screens of Wong et al. (2023)
Among all 39,000 compounds or so, about 3,300 (8.5%) were called active. The sample as a whole holds a higher share of actives than the screen did.

Each molecule was assayed on HepG2 (assay: cytotoxicity call (relative viability < 0.9)). Conditions: 10 µM.

SMILES | cytotoxicity call
N=C(N)SCCN | inactive
C[C@@H]1CN([C@@H](C)CO)C(=O)c2cc(NC(=O)CCC(F)(F)F)ccc2O[C@@H]1CN(C)C(=O)Nc1cccc2ccccc12 | inactive
C[C@@H]1CN([C@@H](C)CO)C(=O)Cc2cc(NC(=O)Nc3cccc4ccccc34)ccc2O[C@H]1CN(C)Cc1ccc(C(F)(F)F)cc1 | inactive
C[C@@H]1CN([C@H](C)CO)C(=O)Cc2cc(NS(=O)(=O)c3ccc(F)cc3)ccc2O[C@@H]1CN(C)Cc1ccc(Oc2ccccc2)cc1 | active
CC(C)NC(=O)Nc1ccc2c(c1)C(=O)N([C@H](C)CO)C[C@H](C)[C@@H](CN(C)Cc1ccccc1)OCCCC[C@@H](C)O2 | inactive
C[C@@H]1CN([C@H](C)CO)S(=O)(=O)c2ccc(C#C[C@@H](C)O)cc2O[C@H]1CN(C)C(=O)c1ccccc1 | inactive
C=CCOC(=O)[C@@H]1[C@H]2C(=O)O[C@H](c3ccccc3)[C@H](c3ccccc3)N2[C@H](c2ccc(OCCOC(=O)NCCCCCC(=O)NO)cc2)[C@]12C(=O)Nc1ccc(I)cc12 | inactive
CO[C@@H]1CN(C)C(=O)c2ccc(NC(=O)C3CC3)cc2OC[C@H](C)N(C(=O)C2CCOCC2)C[C@H]1C | inactive
COc1ccc2c(c1)OC1COc3cc(OC)c(OC)cc3C1C2=O (stereo not drawn) | active
C[C@@H]1CN([C@H](C)CO)C(=O)c2cccc(NC(=O)c3ccncc3)c2O[C@@H]1CN(C)S(=O)(=O)c1cn(C)cn1 | inactive
COc1ccc(CN(C)C[C@@H]2Oc3c(NC(=O)Nc4cccc5ccccc45)cccc3C(=O)N([C@@H](C)CO)C[C@@H]2C)cc1 | inactive
Cc1noc(C)c1NC(=O)N(C)C[C@H]1OCCCC[C@@H](C)Oc2ccc(NC(=O)CCC(F)(F)F)cc2C(=O)N([C@H](C)CO)C[C@H]1C | inactive
COc1cccc(NC(=O)N(C)C[C@H]2Oc3cc(C#Cc4ccncc4)ccc3S(=O)(=O)N([C@@H](C)CO)C[C@H]2C)c1 | active
COc1ccc(CN(C)C[C@H]2OCCCC[C@@H](C)Oc3ccc(NC(=O)Nc4ccc(C(F)(F)F)cc4)cc3C(=O)N([C@@H](C)CO)C[C@H]2C)cc1 | active
Cc1noc(C)c1NC(=O)Nc1cccc2c1O[C@@H](CN(C)Cc1ccc(Cl)c(Cl)c1)[C@@H](C)CN([C@@H](C)CO)C2=O | inactive
Nc1cccc(-n2cc(CCC(=O)NO)nn2)c1 | inactive
C[C@@H]1CN([C@H](C)CO)C(=O)c2cc(NS(=O)(=O)c3cn(C)cn3)ccc2O[C@@H](C)CCCCO[C@@H]1CN(C)S(=O)(=O)c1cccs1 | inactive
COc1ccc(CN(C)C[C@@H]2OCCCC[C@H](C)Oc3ccc(NC(=O)Nc4cccc5ccccc45)cc3C(=O)N([C@H](C)CO)C[C@@H]2C)cc1 | inactive
C[C@H]1CN([C@@H](C)CO)C(=O)c2cc(NS(=O)(=O)c3ccc(F)cc3)ccc2O[C@@H]1CN(C)C(=O)Nc1ccc(C(F)(F)F)cc1 | inactive
C[C@@H]1CN([C@H](C)CO)C(=O)c2cc(NC(=O)C3CCCCC3)ccc2O[C@@H](C)CCCCO[C@H]1CN(C)C(=O)Nc1ccc2c(c1)OCO2 | inactive
Cc1noc(C)c1S(=O)(=O)Nc1ccc2c(c1)CC(=O)N([C@H](C)CO)C[C@H](C)[C@H](CN(C)Cc1ccncc1)O2 | inactive
Cc1noc(C)c1NC(=O)Nc1ccc2c(c1)C(=O)N([C@@H](C)CO)C[C@H](C)[C@@H](CN(C)Cc1ccncc1)OCCCC[C@H](C)O2 | inactive
Cc1cccc(S(=O)(=O)N2C[C@H](O)COC[C@H]3O[C@@H](CC(=O)NCc4ccncn4)CC[C@@H]32)c1 | inactive

SMILES | cytotoxicity call
COc1ccc2cc(-c3cc(-c4cc(Cl)cc(Cl)c4)nn3[C@@H](C)c3ccc(C(=O)NCCC(=O)O)cc3)ccc2c1 | inactive
O=C(C[C@@H]1C[C@H]2c3cc(NS(=O)(=O)c4ccc(F)cc4)ccc3O[C@H]2[C@@H](CO)O1)NCc1ccc(Oc2ccccc2)cc1 | active
C[C@@H]1CN([C@H](C)CO)C(=O)c2cc(NC(=O)Nc3cccc4ccccc34)ccc2O[C@@H](C)CCCCO[C@@H]1CN(C)Cc1ccccc1 | inactive
C[C@H](O)C#Cc1ccc2c(c1)O[C@H](CN(C)C)[C@@H](C)CN([C@@H](C)CO)S2(=O)=O | inactive
C[C@@H]1CCCCO[C@@H](CN(C)Cc2ccc(C(F)(F)F)cc2)[C@H](C)CN([C@@H](C)CO)C(=O)c2cc(NC(=O)c3ccccc3)ccc2O1 | inactive
Cc1ccc(S(=O)(=O)Nc2ccc3c(c2)C(=O)N([C@H](C)CO)C[C@H](C)[C@H](CN(C)C(=O)Nc2ccc(C(F)(F)F)cc2)OCCCC[C@@H](C)O3)cc1 | inactive
CCc1cccc(NC(=O)O[C@H]2[C@H](OC(=O)Nc3ccccc3-c3ccccc3)[C@H](OC(=O)Nc3ccccc3-c3ccccc3)[C@@H](OC)O[C@@H]2CO)c1 | inactive
C[C@H](CO)N1C[C@H](C)[C@@H](CN(C)S(=O)(=O)c2ccccc2F)Oc2cc(C#Cc3cccc(F)c3)ccc2S1(=O)=O | inactive
CCNC(=O)[C@@H]1CCCN1C(=O)[C@H](CCCN=C(N)N)NC(=O)[C@H](CC(C)C)NC(=O)[C@@H](Cc1c[nH]c2ccccc12)NC(=O)[C@H](Cc1ccc(O)cc1)NC(=O)[C@H](CO)NC(=O)[C@H](Cc1c[nH]c2ccccc12)NC(=O)[C@H](Cc1c[nH]cn1)NC(=O)[C@@H]1CCC(=O)N1 | inactive
C[C@@H]1CN([C@@H](C)CO)C(=O)c2cc(C#CCN(C)C)cnc2O[C@H]1CN(C)S(=O)(=O)c1cn(C)cn1 | inactive
CCN(CC)c1ccc(N2CC=C[C@@]34O[C@@H]5/C=C\CCCOC(=O)[C@@H]5[C@H]3C(=O)N(CCCCCCO)[C@@H]4C2=O)cc1 | inactive
C[C@@H]1CN([C@H](C)CO)C(=O)c2cc(NC(=O)Cc3ccccc3)ccc2O[C@@H](C)CCCCO[C@@H]1CN(C)S(=O)(=O)c1ccc(F)cc1 | inactive
COC(=O)Nc1nc2ccc(Sc3ccccc3)cc2[nH]1 | active
C[C@@H]1CN([C@H](C)CO)C(=O)c2cccc(NC(=O)c3nc4ccccc4s3)c2O[C@H]1CN(C)C(=O)Nc1ccc(C(F)(F)F)cc1 | inactive
Cc1ccc(S(=O)(=O)N(C)C[C@@H]2Oc3ccc(NC(=O)NC(C)C)cc3C(=O)N([C@H](C)CO)C[C@@H]2C)cc1 | inactive
C[C@@H]1CN([C@@H](C)CO)C(=O)c2cc(NC(=O)Nc3ccc(C(F)(F)F)cc3)ccc2O[C@@H](C)CCCCO[C@H]1CN(C)Cc1ccc(Cl)c(Cl)c1 | inactive
Cc1noc(C)c1NC(=O)Nc1ccc2c(c1)C(=O)N([C@@H](C)CO)C[C@@H](C)[C@H](CN(C)S(C)(=O)=O)O2 | inactive
CN1CCN(C(=O)C[C@@H]2CC[C@H]3[C@@H](COC[C@@H](O)CN3Cc3ccc(Oc4ccccc4)cc3)O2)CC1 | inactive
C[C@@H]1CCCCO[C@@H](CN(C)S(=O)(=O)c2ccccc2)[C@H](C)CN([C@H](C)CO)C(=O)c2cc(NC(=O)Nc3ccc(F)cc3)ccc2O1 | inactive
COc1ccc(NC(=O)Nc2ccc3c(c2)C(=O)N([C@H](C)CO)C[C@H](C)[C@H](CN(C)Cc2ccc(-c4ccccc4)cc2)O3)cc1 | active
CCOC(=O)[C@H](Cc1ccccc1)NC(=O)Cn1cc(C(=O)NO)nn1 | inactive
C[C@H]1CN([C@@H](C)CO)C(=O)Cc2cc(NS(=O)(=O)c3cccs3)ccc2O[C@H]1CN(C)Cc1ccc(Oc2ccccc2)cc1 | inactive
CCCCOc1ccc(C(=O)CCN2CCCCC2)cc1.Cl | active

SMILES | cytotoxicity call
C[C@H]1CN([C@@H](C)CO)C(=O)Cc2cc(NC(=O)Nc3ccc4c(c3)OCO4)ccc2O[C@@H]1CN(C)Cc1ccc(C(=O)Nc2ccccc2N)cc1 | inactive
C[C@@H]1CN([C@H](C)CO)C(=O)c2cc(NS(=O)(=O)c3cccs3)ccc2O[C@H]1CN(C)Cc1ccc(Oc2ccccc2)cc1 | inactive
C[C@H](CO)N1C[C@H](C)[C@H](CN(C)CC2CCCCC2)Oc2ccc(NC(=O)CCCCCC(=O)Nc3ccccc3N)cc2C1=O | active
C[C@@H]1CN([C@H](C)CO)C(=O)c2cc(C#CCc3ccccc3)cnc2O[C@@H]1CN(C)C(=O)C1CCOCC1 | inactive
C[C@@H]1CCCCO[C@H](CN(C)CC2CCCCC2)[C@H](C)CN([C@H](C)CO)C(=O)c2cc(NS(=O)(=O)c3ccccc3)ccc2O1 | inactive
O=C(C[C@@H]1C=C[C@@H](NC(=O)C2CCC2)[C@H](CO)O1)NCCCN1CCOCC1 | inactive
COc1ccc(NC(=O)N(C)C[C@H]2Oc3ncc(C#CC(C)C)cc3C(=O)N([C@H](C)CO)C[C@H]2C)cc1 | inactive
C[C@H](CO)N1C[C@H](C)[C@@H](CN(C)S(C)(=O)=O)Oc2ccc(NC(=O)Cn3cnnn3)cc2CC1=O | inactive
C=CC[C@@H](CC(=O)N(CCO)Cc1ccccc1)C(=O)N[C@@H](COC(=O)[C@@H](CC=C)Cc1ccc(F)cc1)Cc1c[nH]c2ccccc12 | inactive
CC(C)NC(=O)N(C)C[C@@H]1OCc2cnnn2CCCC(=O)N([C@H](C)CO)C[C@@H]1C | inactive
O=C(C[C@H]1C[C@H]2c3cc(NC(=O)c4ccc5c(c4)OCO5)ccc3O[C@H]2[C@@H](CO)O1)NCCc1ccccc1 | inactive
C[C@@H]1CN([C@H](C)CO)C(=O)c2cc(NC(=O)Cn3cnnn3)ccc2O[C@@H]1CN(C)S(=O)(=O)c1cn(C)cn1 | inactive
COCCN1CCCn2c(nc(CNS(C)(=O)=O)cc2=O)C1 | inactive
CCCC#Cc1ccc2c(c1)O[C@H](CN(C)S(=O)(=O)c1cccc(F)c1)[C@@H](C)CN([C@H](C)CO)S2(=O)=O | inactive
NC(CO)C(=O)O (stereo not drawn) | active
COc1ccc(-c2cc(=O)c3c(OC)c(OC)c(OC)c(OC)c3o2)cc1OC | inactive
COC(=O)CCc1c(c/2[nH]c1/C=C/1\N=C(/C=C/3\N=C(/C=C/4\N/C(=C2)[C@]2(C)[C@H](C(=O)OC)C(=CC=C42)C(=O)OC)C(=C3C=C)C)C(=C1CCC(=O)O)C)C | active
COc1cc(CO)cc(I)c1O[C@H]1C=C(C(=O)NCCO)C[C@@H](NC[C@@H]2CCCO2)[C@@H]1O | inactive
C[C@@H]1CN([C@H](C)CO)C(=O)c2cccc(NC(=O)c3cnccn3)c2O[C@@H]1CN(C)S(=O)(=O)c1cccs1 | inactive
Cc1ccc(S(=O)(=O)Nc2ccc3c(c2)C(=O)N([C@H](C)CO)C[C@H](C)[C@@H](CN(C)Cc2ccc(C(F)(F)F)cc2)OCCCC[C@H](C)O3)cc1 | active
Cn1cnc(-c2cc3nccc(Oc4ccc(NC(=S)NC(=O)Cc5ccccc5)cc4F)c3s2)c1 | inactive
COc1c(N2CC3CCCNC3C2)c(F)cc2c(=O)c(C(=O)O)cn(C3CC3)c12.Cl (stereo not drawn) | inactive
